# KB-3-1 cytotox: qHTS assay for MDR1-selective chemotherapeutics: Primary screen using the parental adenocarcinoma cell KB-3-1; KB-3-1 viability, CellTiter-Glo ATP luminescence, 72 h; Potency, µM (series often up to 46.1 µM), most hits filed as cytotoxic; 400,000 compounds, 1.4% hits; AID 1347075, 2019; further: on the % scale 0 is the no-effect control and ±100 the full control effect; nearly all actives have a fitted effect of over 60% in size
#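 Parental KB-3-1 viability, qHTS format: 72 h compound exposure, 37 °C; CellTiter-Glo; media-only wells and DMSO plates as controls; concentration-effect fits on corrected data.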
# KB-V1 cytotox: qHTS assay for MDR1-selective chemotherapeutics: Primary screen using the drug-selected MDR subline cells KB-V1 | KB-V1 MDR cells viability, CellTiter-Glo, 72 h | Potency, µM (doses to about 46.1 µM), hits mostly cytotoxic | 400,000 compounds, 3.4% hits | AID 1347076, 2019; further: on the % scale 0 is the no-effect control and ±100 the full control effect; nearly all actives have a fitted effect of over 60% in size
#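 Cytotoxicity via CellTiter-Glo luminescence after 72 h compound exposure at 37 degrees C. Cells: drug-selected KB-V1 line, DMEM phenol-red free plus 10% FBS. Compounds tested at multiple concentrations; normalized data fitted to concentration-effect curves.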
# HT1080-NT tox: qHTS for induction of synthetic lethality in tumor cells producing 2HG: qHTS for the HT-1080-NT fibrosarcoma cell line. HT-1080-NT fibrosarcoma viability, CellTiter-Glo ATP luminescence, 48 h. Potency, µM (top dose mostly 46.1 µM), inactives show at the top dose activity, negative = less viability, actives largely listed as cytotoxic. 360,000 compounds, 1.6% hits. AID 686970, 2013;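 further: NT is the 2HG producing partner of a matched IDH1 knockdown line; 0% = DMSO-treated cells and -100% = media-only wells without cells; nearly all actives have a fitted effect of over 55% in size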
#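 Compounds were tested in concentration-response format on HT-1080-NT cells for 48 hours at 37 degrees C. Cell viability came from CellTiter-Glo luminescence; curves were classified by r2, response magnitude and activity.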
# HT1080 IDH1KD tx: qHTS for induction of synthetic lethality in tumor cells producing 2HG: qHTS for the HT-1080-IDH1KD cell line. HT-1080 IDH1 knockdown viability, ATP luminescence, 48 h. Potency, µM (series often up to 46.1 µM), inactives show at the top dose activity, negative = toxicity, most hits filed as cytotoxic. 360,000 compounds, 2% hits. AID 686971, 2013;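 further: 0% = DMSO wells and -100% = cell-free medium wells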
#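 % activity derives from luminescence (CellTiter-Glo), normalised to DMSO and no-cell wells. HT-1080-IDH1KD cells, 750/well, had 48 h compound exposure at 37 °C.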
# MCF10A rerep: A quantitative high throughput screen for small molecules that induce DNA re-replication in MCF 10a normal breast cells; AID 624296, 2012; MCF 10A DNA re-replication, Hoechst nuclear intensity, 48 h; Potency, µM (titrated, usually from 46.1 µM), without a hit: at the highest dose activity, positive = re-replication, actives largely listed as activators; 350,000 compounds, 2.9% hits; further: % of control where 0% means no effect; nearly all actives have a fitted effect of over 50% in size
# SW480 rerep: A quantitative high throughput screen for small molecules that induce DNA re-replication in SW480 colon adenocarcinoma cells. SW480 DNA re-replication, Hoechst DNA content imaging, 48 h. Potency, µM (top dose mostly 46.1 µM), inactives show at the highest dose re-replication activation, most hits filed as activators. 340,000 compounds, 1.8% hits. AID 624297, 2012; further: % of control where 0% means no effect; nearly all actives have a fitted effect of over 55% in size
#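 Readout is total intensity of Hoechst-stained nuclei, excited at 405 nm and collected at 500-530 nm. Compound treatment lasted 48 hr at 37 C in 5% CO2 before staining.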
# Numbers without * were called inactive; i = inactive; ? = inconclusive; · = no result given; ! = a repeat was not active; [ ] = dose if it differs, or a comment. Shown are actives, neighbours in structure and some others; about 7.9% of the full set was active somewhere. The call rests on the fitted dose curve; in most records, active means well fitted curve in the direction sought with a large enough effect; inconclusive means small, poorly fitted or top-dose-only effect, or another doubt; inactive means no such curve, though single readings can be large; an effect the other way counts as inactive or inconclusive. Potency means the concentration at half of the fitted maximal effect.
SMILES,KB-3-1 cytotox,KB-V1 cytotox,HT1080-NT tox,HT1080 IDH1KD tx,MCF10A rerep,SW480 rerep
Cc1ccc(N(CC(=O)NCc2ccc(OC(C)C)cc2)S(=O)(=O)N(C)C)cc1,i,i,·,·,·,·
O=C(NC(=S)Nc1cc(-c2nc3ccccc3[nH]2)ccc1Cl)c1ccc2c(c1)OCO2,18.4µM*,7.31µM*,-17.2%,?,3.26µM*,5.8µM*
CSC(=NS(=O)(=O)c1ccccc1)NNC(=O)c1c(-c2c(Cl)cccc2Cl)noc1C,i,i,3.6%,3.3%,·,·
COC(=O)[C@]12CCCCC=C1N(CCc1ccc(OC)c(OC)c1)C(=O)[C@H](CC(=O)NCc1cccc3ccccc13)C2,i,20.6µM*,?,?,·,·
COc1cc2c(cc1OC)C(C)N(C(=O)c1c(C)noc1C)CC2 (stereo not given),?,?,-24.7%,?,9.2µM*,?
CNc1ccc(C=C2C=CC=C2)cc1,i,i,·,·,·,·
Cc1ccc(-c2csc(N(C)C(=O)c3c(C)nn(-c4ccccc4)c3Cl)n2)cc1,i,?,5.1%,6.2%,5.8µM*,-4.8%
Clc1cc(Br)ccc1OCCCn1ccnc1,?,20.6µM*,6.0%,-1.3%,15.5%,1.1%
N#CC1=C(Nc2ccccc2)SC=C(c2ccccc2)N=C1N1CCOCC1,i,i,-1.4%,0.2%,?,?
CC(C)OCCCn1c(=NC(=O)c2cccs2)c(C#N)cc2c(=O)n3ccccc3nc21,i,?,2.0%,7.0%,11.6µM*,20.6µM*
COc1ccc(N2CCN(CCCNC(=O)c3ccc4nc(N5CCCCC5)sc4c3)CC2)cc1,i,i,·,·,·,·
Cc1ccccc1Cn1nnc2c(=O)[nH]c(C3CCCN(C(=O)c4ccc(F)cc4)C3)nc21 (stereo not given),i,?,·,·,·,·
COc1ccc(S(=O)(=O)c2cc3cc(C(C)(C)C)cc(O)c3oc2=O)cc1,i,i,·,·,·,·
c1ccc(Cn2nnc3c(Nc4ccc5c(c4)OCO5)nc(C4CC4)nc32)cc1,i,i,?,?,10.3µM*,2.0%
CSc1nnc(C)c(/C=C/NOCc2cccc(F)c2)n1,i,i,-4.6%,-6.8%,19.8%,1.7%
O=C(CCc1ccccc1)NC(=S)Nc1cccc(C(=O)O)c1,i,i,15.6%,6.3%,-0.8%,-2.3%
O=C(Cc1csc(Nc2nc(=S)[nH]c3ccccc23)n1)N1CCN(c2cccc(C(F)(F)F)c2)CC1,13µM*,23.1µM*,-9.7%,-1.0%,?,9.1%
CCc1ccc(NC(=S)NCc2cccnc2)cc1,i,i,4.8%,10.5%,10.4%,-4.0%
O=C(CN(c1ccc(Cl)cc1)S(=O)(=O)c1ccc(Cl)c([N+](=O)[O-])c1)NCCc1ccccc1,i,i,11.1%,-2.8%,3.66µM*,-14.7%
COc1ccc(NC(=O)/C=C/c2ccc(S(=O)(=O)N3CCOCC3)cc2)cc1,i,?,8.7%,1.5%,-4.9%,-9.7%
CCc1ccc(N2C(=O)C(Cl)=C(Nc3ccc(C(=O)N4CCCC4)cc3)C2=O)cc1,i,i,-4.5%[9.24 µM],-26.5%,10.3µM*,?
COc1ccc(Cn2c(=O)oc3ccccc32)cc1OC,?,20.6µM*,-1.2%,-13.7%,·,·
CCOc1ccc(NC(=O)c2ccc(-c3nc(COc4ccccc4)c(C)o3)cc2)cc1,i,i,·,·,·,·
CC1=C(C(=O)N(C(C)C)C(C)C)CC(CC(=O)NCCCN(C)C)C(=O)N1CCCN1CCCC1=O (stereo not given),i,i,20.1%,18.2%,·,·
CNc1nc(C)c(C(=O)OCC(=O)OC)s1,i,i,0.0%,-6.9%,-0.3%,-5.4%
SMILES,KB-3-1 cytotox,KB-V1 cytotox,HT1080-NT tox,HT1080 IDH1KD tx,MCF10A rerep,SW480 rerep
CC1(C)N=C(N)N=C(N)N1c1cccc(C(=O)O)c1,i,i,13.0%,-1.9%,-1.9%,-5.4%
Cc1ccc(S(=O)(=O)N2CCN(C(=O)[C@H](Cc3ccccc3)NC(=O)c3ccco3)CC2)cc1,?,i,-1.4%,3.2%,9.2%,2.3%
COc1ccc2[nH]c(=O)c(CN(c3ccc(C)c(C)c3)S(C)(=O)=O)cc2c1,i,i,-10.9%,-1.1%,-14.0%,-22.6%
O=C(NCCc1ccc(Cl)cc1)c1ccc2nc[nH]c2c1,i,i,0.1%,-1.4%,17.4%,-3.7%
Cc1ccc2nc(-c3cccc(NS(C)(=O)=O)c3)cc(-c3ccccc3)c2c1,?,18.4µM*,-1.7%,-21.8%,?,?
Cc1cc(F)ccc1NC(=O)C(C(C)C)N1Cc2ccccc2C1=O (stereo not given),i,i,·,·,·,·
C=CC[n+]1c(-c2ccc(OCC)cc2)csc1NNC(=O)Nc1ccccc1,18.4µM*,18.4µM*,?,?,4.8%,-5.8%
C(C#CCCCCCCCCC[n+]1ccccc1)#CCCCCCCCCC[n+]1ccccc1,3.66µM*!,i,8.2µM*,7.31µM*,?,?
FC(F)(F)C(F)(F)C(F)(F)c1nc2ccccc2[nH]1,i,i,·,·,·,·
Cc1ccc(NS(=O)(=O)c2ccc3nc(-c4ccccc4)[nH]c3c2)c(Cl)c1,i,i,·,·,·,·
CCn1c2ccccc2c2cc(CNCCCN3CCOCC3)ccc21,i,i,?,20.6µM*,18.3%,?
COc1cc(NC(=O)c2ccccc2Cl)c2ncccc2c1,?,?,?,?,4.61µM*,?
Cc1ccc(C(=O)CSc2nnc(-c3cccnc3)n2N)cc1,?,7.31µM*,?,?,?,?
Cn1cc(-c2coc3c(C(=O)Nc4ccccc4)cccc23)cn1,i,10.3µM*,-18.4%,-9.2%,·,·
Cc1ccc(-c2cccc(C3CC=CC4C3C(=O)N(Cc3ccccc3)C4c3cc(C)ccc3F)c2)cc1 (stereo not given),20.6µM*,i,-19.6%,-0.8%,-0.9%,-0.8%
